# PubChem BioAssay (NCI)
# About 83,000 compounds went through this panel and 20% of them were active in at least one assay; those are over-represented in the sample as a whole.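 For each line, cells grew in 96-well plates with the test compound present at a single concentration for 48 hours.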 Unmarked numbers belong to inactive results. Calls of active or inactive are those of the source. How the source made its calls: active means growth percent below 10; inactive means the rest.
# What was measured:
# Experiment in all cases: NCI-60 one-dose screen, 48 h (100 = growth as untreated, 0 = no growth, -100 = all killed)
# Details in all cases: 10 µM unless noted
# SK-MEL-2 melanoma = system: SK-MEL-2 melanoma
# SN12C renal = system: SN12C renal
# UO-31 renal = system: UO-31 renal
# TK-10 renal = system: TK-10 renal
# ACHN renal = system: ACHN renal
# CAKI-1 renal = system: CAKI-1 renal
# A498 renal = system: A498 renal
# MOLT-4 leukemia = system: MOLT-4 leukemia
# CCRF-CEM leukemia = system: CCRF-CEM leukemia
SMILES,growth (SK-MEL-2 melanoma),growth (SN12C renal),growth (UO-31 renal),growth (TK-10 renal),growth (ACHN renal),growth (CAKI-1 renal),growth (A498 renal),growth (MOLT-4 leukemia),growth (CCRF-CEM leukemia) [%]
CC(=O)c1nn(-c2ccccc2)c(=Nc2ccccc2)cc1C,114%,97.7%,86.2%,104%,86.7%,99.1%,103%,94.3%,
CCCCCCCC[Si](OCC)(OCC)OCC,102%,106%,81.1%,90.8%,98.2%,54.9%,105%,95.7%,
CCCCCCCCCCCCCCCCNC(=O)Nc1ccc2ccccc2c1,118%,89.7%,104%,110%,108%,107%,104%,105%,
CNc1nc(NC2CCCC2)nc(Sc2ccc(OC)cc2)n1,9.28% [100 µM] (active),28.5% [100 µM],12.8% [100 µM],42.1% [100 µM],21% [100 µM],0.0278% [100 µM] (active),10.1% [100 µM],-5.92% [100 µM] (active),
CCCCCc1c(C)[nH]c(/C=C2\N=C(c3ccc[nH]3)C=C2OCc2ccccc2)c1C,-75% [100 µM] (active),-77% [100 µM] (active),-93.6% [100 µM] (active),-81.3% [100 µM] (active),-91.5% [100 µM] (active),-74.4% [100 µM] (active),-79.2% [100 µM] (active),-57.8% [100 µM] (active),
C=CCN(/C=C/CN(CC=C)CC=C)CC=C,115%,104%,90.1%,96.9%,93.2%,69.7%,91.8%,96.4%,
CC(C)OP(=O)(OC(C)C)c1ncc(-c2ccc(C(F)(F)F)cc2)c(NC2CCCCCC2)n1,-85.1% [33.3 µM] (active),-72.9% [33.3 µM] (active),-91.5% [33.3 µM] (active),1.08% [33.3 µM] (active),-1.03% [33.3 µM] (active),-29.4% [33.3 µM] (active),-94% [33.3 µM] (active),-46.2% [33.3 µM] (active),
CCCCNCCCN(CCCC)CCCNCCCC,112%,89%,83.7%,97.3%,104%,91.1%,94.6%,103%,
Oc1c(N=Nc2nn[nH]n2)ccc2ccccc12,107%,84.3%,59.1%,132%,86.8%,98.2%,102%,99.2%,
COc1c(Br)cc(C(c2cc(Br)c(OC)c(Br)c2)c2ccccc2C(=O)O)cc1Br,114%,96%,68.9%,106%,91.2%,91.6%,107%,89.4%,
CCOc1cc(CCNS(=O)(=O)c2ccc(C)cc2)c(C(C)=O)cc1OCC,86.1% [100 µM],80.5% [100 µM],-69.9% [100 µM] (active),84.6% [100 µM],75.5% [100 µM],36% [100 µM],62.1% [100 µM],9.64% [100 µM] (active),
Cn1c(N2N=C(c3ccc(Cl)cc3)CC2c2ccccc2)nc(-c2ccccc2)c(C#N)c1=O (stereo not drawn),78.4%,67.3%,60.5%,117%,77.2%,63.7%,79.6%,60.1%,
CSc1nc(-c2ccc(O)cc2O)c2c(=O)[nH]c(Nc3ccc(S(=O)(=O)Nc4nc(C)cc(C)n4)cc3)nc2n1,81.2%,107%,112%,123%,93.3%,1120%,113%,104%,103
CCCCCc1c(C)[nH]c(/C=C2\N=C(c3ccc[nH]3)C=C2Oc2ccc(Cl)cc2)c1C,-73.1% [100 µM] (active),-7.03% [100 µM] (active),-53% [100 µM] (active),-6.56% [100 µM] (active),-48% [100 µM] (active),-22.7% [100 µM] (active),-49% [100 µM] (active),-23.6% [100 µM] (active),
CCOC(=O)Nc1cc(-c2ccc(C)c(NS(C)(=O)=O)c2)nn2c(C)nnc12,13.5%,32%,-1.22% (active),-3.12% (active),8.87% (active),3.16% (active),-7.14% (active),18.9%,24.5
CSc1nc2nc3c(nc2c(=O)n1C)C(=O)c1ccccc1C3=O,-64.9% (active),-76.7% (active),-86.1% (active),-79.1% (active),-95% (active),-35.3% (active),-75.3% (active),-11.9% (active),
O=C1c2cccc3c([N+](=O)[O-])ccc(c23)C(=O)N1CCCCl,-94.9% [100 µM] (active),-93.1% [100 µM] (active),-86.6% [100 µM] (active),-50.2% [100 µM] (active),-96.1% [100 µM] (active),-91.4% [100 µM] (active),-92.4% [100 µM] (active),-11.3% [100 µM] (active),
COc1cccc(CCN2C(=O)CCC3=C2CCC3=O)c1,145%,99.4%,85.7%,107%,99.8%,98%,114%,105%,
c1ccc(COc2ccc(Nc3ncnc4c3cnn4-c3ccccc3)cc2)cc1,115%,97.4%,79.6%,111%,104%,99.1%,77.9%,93.1%,80.8
CC(C)C[C@H](NC(=O)/C=C/Cn1ccc2ccccc2c1=O)B(O)O,24%,54.7%,48.9%,2.1% (active),31.7%,45.3%,-3.46% (active),1.78% (active),12.2
Cc1cn(C(C=O)OC(C=O)CO)c(=O)[nH]c1=O (stereo not drawn),104%,102%,88.6%,103%,107%,105%,111%,104%,98.4
Cc1nn(-c2ccccc2)c2nc(N)c(C3=NCCO3)nc12,111%,96.8%,73.5%,128%,83%,78.4%,92.1%,101%,
O=C(N/N=C/c1cccc(O)c1O)c1ccccc1,54.5%,21.3%,4.38% (active),18.6%,11.5%,-20.5% (active),81.1%,9.39% (active),
CC[N+](CCCCCCCCCC[N+](CC)(c1ccccn1)c1ccccn1)(c1ccccn1)c1ccccn1,-58.6% (active),5.03% (active),26.4%,-3% (active),20.9%,24.2%,-2.28% (active),-8.33% (active),
Cc1ccc(-c2c3c(N)nc(-c4ccncc4)nc3nc3c2c(C)nn3-c2ccccc2)cc1,-7.11% (active),26.8%,93.4%,12.3%,53.2%,72.5%,82.7%,65.3%,
COc1ccc(NC(=O)c2ccccc2-c2ccccc2)c(C(N)=O)c1,26.4%,61.3%,40.1%,76.1%,40.4%,41.9%,30.8%,20%,11.7
NS(=O)(=O)c1ccc(-n2nc(-c3ccc(Br)cc3)ccc2=O)cc1,66.6% [100 µM],70.9% [100 µM],89.2% [100 µM],22.2% [100 µM],70.8% [100 µM],75.1% [100 µM],40.6% [100 µM],92.6% [100 µM],
CCCCCCCCCCCCCCCCCC1=NC(C)(CO)CO1 (stereo not drawn),91.3%,94.2%,76.3%,87.1%,91%,85.5%,104%,93.8%,
CC(NNC(=S)N1CCCCCC1)c1ccc2ccccc2n1 (stereo not drawn),90.2%,37.3%,9.9% (active),41.9%,16.7%,-9.22% (active),71.1%,28.3%,
